Test results published in PubChem BioAssay AID1159580 (chemical genetic matrix, 2015).
Among all 5,500 compounds or so, about 2,000 (36%) were called active. Another 18% or so got no clear call; they are omitted. Cut-off read from the data, not from the text of the source: active = normalized growth mostly below about 0.91 (no sharp cut-off); inconclusive = no clear call, values can overlap the other calls; inactive = mostly above about 0.92. The list shows a part of the results.

Test: chemical genetic growth profiling, strain panel (AID 1159580);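 note: tested at 20 µM; growth read once vehicle control cultures reached saturation at 30 °C; 1 = growth at the plate median or of vehicle wells; lower values mean less growth of the strain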
Conditions: growth OD

Measured: normalized growth

Cc1cccc(Nc2ccccc2C(=O)O)c1C
inactive: S. cerevisiae deletion strains, locus YJR075W, strain HOC1, active compounds read low 0.937 | S. cerevisiae deletion strains, locus YKL068W, active compounds read low 0.985 | S. cerevisiae deletion strains, locus YKL085W, strain MDH1 (second series), active compounds read low 0.972 | S. cerevisiae deletion strains, locus YKL085W, strain MDH1, active compounds read low 0.972 | S. cerevisiae deletion strains, locus YKL160W, strain elf1, active compounds read low 0.921 | S. cerevisiae deletion strains, locus YLL001W, strain dnm1, active compounds read low 0.914 | S. cerevisiae deletion strains, locus YLL026W, active compounds read low 0.952 | S. cerevisiae deletion strains, locus YLR027C, strain aat2, active compounds read low 0.936 | S. cerevisiae deletion strains, locus YLR058C, strain SHM2, active compounds read low 0.906 | S. cerevisiae deletion strains, locus YLR113W, strain HOG1, active compounds read low 0.903 | S. cerevisiae deletion strains, locus YLR221C, strain rsa3, active compounds read low 0.925 | S. cerevisiae deletion strains, locus YLR258W, strain gsy2, active compounds read low 0.924 | S. cerevisiae deletion strains, locus YLR262C, strain YPT6, active compounds read low 0.683 | S. cerevisiae deletion strains, locus YLR320W, strain mms22, active compounds read low 0.894 | S. cerevisiae deletion strains, locus YLR357W, strain rsc2, active compounds read low 0.979 | S. cerevisiae deletion strains, locus YLR370C, strain arc18, active compounds read low 0.913 | S. cerevisiae deletion strains, locus YML120C, strain ndi1, active compounds read low 0.922 | S. cerevisiae deletion strains, locus YMR058W, strain fet3, active compounds read low 0.918 | S. cerevisiae deletion strains, locus YMR125W, strain sto1, active compounds read low 0.955 | S. cerevisiae deletion strains, locus YMR205C, strain PFK2, active compounds read low 0.919 | S. cerevisiae deletion strains, locus YMR263W, strain SAP30, active compounds read low 0.891 | S. cerevisiae deletion strains, locus YMR307W, strain GAS1, active compounds read low 0.672 | S. cerevisiae deletion strains, locus YNL067W, strain RPL9B, active compounds read low 0.926 | S. cerevisiae deletion strains, locus YNL128W, strain TEP1, active compounds read low 0.988 | S. cerevisiae deletion strains, locus YNL153C, strain GIM3, active compounds read low 0.933 | S. cerevisiae deletion strains, locus YNL209W, strain ssb2, active compounds read low 0.939 | S. cerevisiae deletion strains, locus YNL233W, strain BNI4, active compounds read low 0.927 | S. cerevisiae deletion strains, locus YNL248C, strain rpa49, active compounds read low 0.971 | S. cerevisiae deletion strains, locus YNL250W, strain rad50, active compounds read low 0.988 | S. cerevisiae deletion strains, locus YNL271C, strain bni1, active compounds read low 0.941 | S. cerevisiae deletion strains, locus YOL006C, strain TOP1, active compounds read low 0.884 | S. cerevisiae deletion strains, locus YOL012C, strain htz1 1.12 | S. cerevisiae deletion strains, locus YOR001W, strain rrp6, active compounds read low 0.938 | S. cerevisiae deletion strains, locus YOR061W, strain CKA2, active compounds read low 0.894 | S. cerevisiae deletion strains, locus YOR070C, strain gyp1, active compounds read low 0.928 | S. cerevisiae deletion strains, locus YOR080W, strain dia2, active compounds read low 0.941 | S. cerevisiae deletion strains, locus YOR083W, strain WHI5, active compounds read low 0.921 | S. cerevisiae deletion strains, locus YOR106W, strain vam3, active compounds read low 0.94 | S. cerevisiae deletion strains, locus YOR136W, strain idh2, active compounds read low 0.958 | S. cerevisiae deletion strains, locus YOR231W, strain MKK1, active compounds read low 0.919 | S. cerevisiae deletion strains, locus YOR270C, strain vph1, active compounds read low 0.868 | S. cerevisiae deletion strains, locus YOR290C, strain snf2, active compounds read low 0.919 | S. cerevisiae deletion strains, locus YPL055C, strain LGE1, active compounds read low 0.881 | S. cerevisiae deletion strains, locus YPL078C, strain atp4, active compounds read low 0.893 | S. cerevisiae deletion strains, locus YPL106C, strain sse1, active compounds read low 1.05 | S. cerevisiae deletion strains, locus YPL256C, strain CLN2, active compounds read low 0.874 | S. cerevisiae deletion strains, locus YPR141C, strain kar3, active compounds read low 0.981 | S. cerevisiae deletion strains, strain wtn01, active compounds read low 0.911 | S. cerevisiae strains, strain wild type, active compounds read low 0.937
active: S. cerevisiae deletion strains, locus YKL009W, strain mrt4, active compounds read low 0.874 | S. cerevisiae deletion strains, locus YKL190W, strain CNB1, active compounds read low 0.908 | S. cerevisiae deletion strains, locus YKR001C, strain vps1, active compounds read low 0.676 | S. cerevisiae deletion strains, locus YKR026C, strain gcn3, active compounds read low 0.877 | S. cerevisiae deletion strains, locus YKR091W, strain srl3, active compounds read low 0.909 | S. cerevisiae deletion strains, locus YLL041C, strain sdh2, active compounds read low 0.901 | S. cerevisiae deletion strains, locus YLR039C, strain RIC1, active compounds read low 0.597 | S. cerevisiae deletion strains, locus YLR102C, strain apc9, active compounds read low 0.876 | S. cerevisiae deletion strains, locus YLR262C, strain YPT6 (second series), active compounds read low 0.749 | S. cerevisiae deletion strains, locus YLR268W, strain sec22, active compounds read low 0.869 | S. cerevisiae deletion strains, locus YLR330W, strain CHS5, active compounds read low 0.87 | S. cerevisiae deletion strains, locus YLR342W, strain FKS1 (second series), active compounds read low 0.756 | S. cerevisiae deletion strains, locus YLR342W, strain FKS1, active compounds read low 0.897 | S. cerevisiae deletion strains, locus YLR371W, strain rom2, active compounds read low 0.858 | S. cerevisiae deletion strains, locus YLR384C, strain iki3, active compounds read low 0.894 | S. cerevisiae deletion strains, locus YLR418C, strain cdc73, active compounds read low 0.775 | S. cerevisiae deletion strains, locus YML016C, strain PPZ1, active compounds read low 0.886 | S. cerevisiae deletion strains, locus YML032C, strain rad52, active compounds read low 0.891 | S. cerevisiae deletion strains, locus YML124C, strain tub3, active compounds read low 0.843 | S. cerevisiae deletion strains, locus YMR078C, strain ctf18, active compounds read low 0.838 | S. cerevisiae deletion strains, locus YMR129W, active compounds read low 0.908 | S. cerevisiae deletion strains, locus YMR223W, strain ubp8, active compounds read low 0.869 | S. cerevisiae deletion strains, locus YMR231W, strain pep5, active compounds read low 0.9 | S. cerevisiae deletion strains, locus YNL071W, strain lat1, active compounds read low 0.897 | S. cerevisiae deletion strains, locus YNL183C, strain NPR1, active compounds read low 0.805 | S. cerevisiae deletion strains, locus YNL298W, strain CLA4, active compounds read low 0.844 | S. cerevisiae deletion strains, locus YNL307C, strain MCK1, active compounds read low 0.626 | S. cerevisiae deletion strains, locus YNL322C, strain KRE1 (second series), active compounds read low 0.898 | S. cerevisiae deletion strains, locus YNL322C, strain KRE1, active compounds read low 0.912 | S. cerevisiae deletion strains, locus YNR049C, strain mso1, active compounds read low 0.912 | S. cerevisiae deletion strains, locus YNR052C, strain pop2, active compounds read low 0.878 | S. cerevisiae deletion strains, locus YOL147C, strain pex11, active compounds read low 0.87 | S. cerevisiae deletion strains, locus YOR069W, strain VPS5, active compounds read low 0.893 | S. cerevisiae deletion strains, locus YOR144C, strain elg1, active compounds read low 0.86 | S. cerevisiae deletion strains, locus YOR184W, strain ser1, active compounds read low 0.724 | S. cerevisiae deletion strains, locus YOR265W, strain rbl2, active compounds read low 0.908 | S. cerevisiae deletion strains, locus YOR316C, strain cot1, active compounds read low 0.874 | S. cerevisiae deletion strains, locus YPL051W, strain arl3, active compounds read low 0.906 | S. cerevisiae deletion strains, locus YPL240C, strain hsp82, active compounds read low 0.915 | S. cerevisiae deletion strains, locus YPL241C, strain CIN2, active compounds read low 0.902 | S. cerevisiae deletion strains, locus YPR119W, strain clb2, active compounds read low 0.856 | S. cerevisiae deletion strains, locus YPR163C, strain tif3, active compounds read low 0.893 | S. cerevisiae deletion strains, locus YPR167C, strain met16, active compounds read low 0.87
